Assay results: PMC8338941

Biological target: Large ribosomal subunit protein eL13A (UniProt Q12690)
Experiment: cross-link between two proteins; cross-linking mass spectrometry

Sequence of Large ribosomal subunit protein eL13A (Q12690 whole entry): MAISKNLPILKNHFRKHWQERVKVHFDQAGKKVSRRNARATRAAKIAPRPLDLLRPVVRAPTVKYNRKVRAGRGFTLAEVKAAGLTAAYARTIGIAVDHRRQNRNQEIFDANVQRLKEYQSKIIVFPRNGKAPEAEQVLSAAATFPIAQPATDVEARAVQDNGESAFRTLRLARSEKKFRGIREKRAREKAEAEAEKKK

Row | Substance | listed as a hit
1 | Large ribosomal subunit protein uL29A, P0CX84 | yes
2 | Large ribosomal subunit protein eL36B, O14455 | yes
